# Calls of active or inactive are those of the source. Rule for the calls: active = hit-call score of the fitted dose curve at least 0.9, where 1 is the maximum; inactive = score below 0.9.
# Key:
# [1] = ATG_CRE_CIS: Attagene CIS-FACTORIAL HepG2 Assay for human cAMP Responsive Element (CRE) binding protein 3 (AID 2282926); details: HepG2 CRE cis-reporter, Attagene multiplexed mRNA; actives raise or lower the signal
# Summary of the method: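 We dosed HepG2 cells bearing multiple cis-promoter reporter units for 24 h and measured reporter mRNA by RT-PCR with capillary electrophoresis detection. Bidirectional concentration-response fitting used DMSO as negative control.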
# [2] = ATG_CMV_CIS: Attagene CIS-FACTORIAL HepG2 Assay for human CMV (Internal Marker) (AID 2282928); details: HepG2 CMV promoter reporter, transcription factor profiling; actives raise or lower the signal;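 note: endpoint acts as a background internal control marker rather than a target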
# Summary of the method: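 After transient transfection of HepG2 with reporter transcription units driven by cis-regulatory promoters, cells receive test chemical for 24 h. Labeled reporter amplicons, digested with HpaI, are sized and quantified by capillary electrophoresis against DMSO.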
# [3] = ATG_DR4_LXR_CIS: Attagene CIS-FACTORIAL HepG2 Assay for human Liver X Receptor (LXR), DR4 submotif (AID 2282929); details: HepG2 Attagene DR4 cis-reporter, mRNA transcription; actives raise or lower the signal
# Summary of the method: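 DR4 cis-reporter in HepG2, 24 h exposure. Detection: RT-PCR, 6-FAM labelling, CE fragment analysis. Endpoint fitted bidirectionally, DMSO = baseline.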
# [4] = target: Aryl hydrocarbon receptor (Homo sapiens) (UniProt P35869); assay: ATG_Ahr_CIS: Attagene CIS-FACTORIAL HepG2 Assay for human Aryl Hydrocarbon Receptor (Ahr) (AID 2282930); details: HepG2 AhR cis-factorial reporter transcription; actives raise or lower the signal
# Summary of the method: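 Read-out: reporter mRNA quantified by RT-PCR with fluorescent primer extension and capillary electrophoresis. Human HepG2 liver cells carried transfected cis-promoter reporter units and were exposed to chemical for 24 h; gain or loss fitted relative to DMSO.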
# [5] = ATG_AP_2_CIS: Attagene CIS-FACTORIAL HepG2 Assay for human Activator Protein 2 (AP-2) (AID 2282932); details: HepG2 AP-2 cis-reporter, Attagene transcription factor profiling; actives raise or lower the signal
# Summary of the method: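 HepG2 cells transiently transfected with cis-element reporter units and exposed for 24 h. Reporter mRNA measured by RT-PCR, FAM labelling, HpaI digestion and capillary electrophoresis. Changes in either direction fitted relative to DMSO.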
# [6] = target: Retinoic acid receptor alpha (Homo sapiens) (UniProt P10276); assay: ATG_DR5_RAR_CIS: Attagene CIS-FACTORIAL HepG2 Assay for human Retinoic Acid Receptor Alpha (RARE), DR5 submotif (AID 2282934); details: HepG2 Attagene cis-factorial RARE DR5 reporter, mRNA; actives raise or lower the signal;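 for AC50: reporter responds to endogenous RAR alpha beta and gamma in HepG2 not RARA alone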
# Summary of the method: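 Read-out: DR5-driven reporter transcript measured by RT-PCR, 6-FAM primer extension, HpaI digest and capillary electrophoresis. Human HepG2 liver cells carry transiently transfected cis-element reporter constructs; dosing lasts 24 h. Gain or loss of signal fitted against DMSO baseline.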
# [7] = target: Transcription factor E2F1 (Homo sapiens) (UniProt Q01094); assay: ATG_E2F_CIS: Attagene CIS-FACTORIAL HepG2 Assay for human E2F Transcription Factor 1 (AID 2282935); details: HepG2 Attagene cis-reporter, E2F reporter RNA transcripts; actives raise or lower the signal
# Summary of the method: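 Endogenous E2F1 activity read through cis-promoter reporter units transfected into HepG2. After 24 h compound treatment, reporter mRNA measured by RT-PCR, HpaI digestion and capillary electrophoresis. Bidirectional fit versus DMSO.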
# [8] = ATG_E_Box_CIS: Attagene CIS-FACTORIAL HepG2 Assay for human Enhancer Box (E-box) (AID 2282936); details: HepG2 E-box cis-reporter transcription, actives raise or lower the signal
# Summary of the method: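 HepG2 cells transiently transfected with multiplexed cis-element reporter units, dosed 24 h; reporter mRNA quantified by RT-PCR, 6-FAM labelling, HpaI digestion and capillary electrophoresis. E-box (USF1) signal fitted bidirectionally vs DMSO.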
# [9] = ATG_M_61_CIS: Attagene CIS-FACTORIAL HepG2 Assay for M61 Transcription Factor (Internal Marker) (AID 2282937); details: HepG2 Attagene CIS-FACTORIAL M61 internal marker reporter; actives raise or lower the signal
# Summary of the method: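 Background-control endpoint: HepG2 cells with cis-regulated reporter constructs, 24 h exposure, reporter mRNA detected via fluorescent primer extension and capillary electrophoresis; values from bidirectional fitting with DMSO baseline.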
# [10] = ATG_EGR_CIS: Attagene CIS-FACTORIAL HepG2 Assay for human Early Growth Response 1 (EGR1) (AID 2282938); details: HepG2 Attagene CIS-FACTORIAL EGR reporter mRNA; actives raise or lower the signal
# Summary of the method: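 Endpoint derived by bidirectional fitting versus DMSO vehicle. Method: cis-promoter reporter units transfected into HepG2, 24 h dosing, RNA isolation, RT-PCR with 6-FAM primer extension and HpaI digestion, then capillary electrophoresis fluorescence detection.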
# [11] = ATG_M_19_CIS: Attagene CIS-FACTORIAL HepG2 Assay for M19 Transcription Factor (Internal Marker) (AID 2282939); details: HepG2 Attagene CIS-FACTORIAL M19 internal marker reporter; actives raise or lower the signal
# Summary of the method: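 Chemical-treated HepG2 (24 h) with MRTU constructs; reporter transcripts detected by fluorescent RT-PCR fragment analysis on capillary electrophoresis. Internal background marker, DMSO as baseline.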
# [12] = ATG_ERE_CIS: Attagene CIS-FACTORIAL HepG2 Assay for Estrogen Response Element (ERE) (AID 2282940); details: HepG2 ERE cis-reporter, Attagene RNA transcript; actives raise or lower the signal
# Summary of the method: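 Human liver cells (HepG2) bearing transiently transfected, promoter-regulated reporter units were exposed 24 h. Reporter mRNA induction was detected by capillary electrophoresis of labelled RT-PCR products and fitted bidirectionally to DMSO.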
# [13] = ATG_Ets_CIS: Attagene CIS-FACTORIAL HepG2 Assay for human Erythroblast Transformation Specific (ETS) (AID 2282941); details: HepG2 ETS cis-reporter transcription, actives raise or lower the signal
# Summary of the method: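 Human HepG2 hepatoma cells were transiently transfected with promoter-driven reporter constructs and treated for 24 hours. Reporter transcripts were quantified by RT-PCR with fluorescent primer extension; bidirectional curve fitting used DMSO as reference.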
# [14] = target: Hepatocyte nuclear factor 3-beta (Homo sapiens) (UniProt Q9Y261); assay: ATG_FoxA2_CIS: Attagene CIS-FACTORIAL HepG2 Assay for human Forkhead box A2 (FOXA2) (AID 2282942); details: HepG2 cis-reporter transcription factor activity, 24 h; actives raise or lower the signal
# Summary of the method: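 Measured: reporter mRNA induction or loss in HepG2 transiently carrying multiple cis-regulated reporter units, 24 h after dosing. Quantified by RT-PCR plus capillary electrophoresis, normalised to DMSO.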
# [15] = ATG_FoxO_CIS: Attagene CIS-FACTORIAL HepG2 Assay for human Forkhead box O (FoxO) (AID 2282943); details: HepG2 Attagene cis-reporter, FoxO element, mRNA; actives raise or lower the signal
# Summary of the method: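 Read-out: fluorescence of 6-FAM-labelled reporter cDNA fragments resolved by capillary electrophoresis. Transiently transfected HepG2 cells were dosed for 24 h; activity fitted in both directions relative to DMSO controls.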
# [16] = ATG_GATA_CIS: Attagene CIS-FACTORIAL HepG2 Assay for human GATA Binding Protein (AID 2282944); details: HepG2 GATA cis-element reporter, Attagene multiplex mRNA; actives raise or lower the signal
# Summary of the method: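 Transfected cis-reporter HepG2 cells were treated with chemicals for 24 hours. Total RNA was then converted to cDNA, amplified with reporter-specific primers and analysed by fluorescent capillary electrophoresis, using DMSO-treated wells as baseline.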
# [17] = target: CCAAT/enhancer-binding protein beta (Homo sapiens) (UniProt P17676); assay: ATG_C_EBP_CIS: Attagene CIS-FACTORIAL HepG2 Assay for human CCAAT/Enhancer Binding Protein (C/EBP) beta (AID 2282927); details: HepG2 Attagene cis-factorial transcription factor reporter; actives raise or lower the signal
# Summary of the method: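 Transiently transfected HepG2 (MRTU library, endogenous TF-driven promoters); 24 h dosing; total RNA → oligo(dT) RT → PCR → 6-FAM primer extension → HpaI digest → CE; fit bidirectionally vs DMSO.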
# [18] = ATG_AP_1_CIS: Attagene CIS-FACTORIAL HepG2 Assay for human Activator Protein 1 (AP-1) (AID 2282931); details: HepG2 Attagene cis-factorial AP-1 reporter mRNA; actives raise or lower the signal
# Summary of the method: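 Cis-regulated reporter units transiently expressed in HepG2 report endogenous transcription-factor activity. Signal: reporter mRNA at 24 h, via RT-PCR and fluorescent capillary electrophoresis. Endpoint derived by bidirectional fitting, DMSO as negative control.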
# [19] = ATG_BRE_CIS: Attagene CIS-FACTORIAL HepG2 Assay for human Bone Morphogenetic Protein (BMP) Response Element (BRE) (AID 2282933); details: HepG2 BMP response element reporter, Attagene transcription factor profiling; actives raise or lower the signal
# Summary of the method: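 A HepG2 multiplex reporter system measured inducible reporter mRNA 24 h post-dosing. Detection: RT-PCR, 6-FAM primer extension, HpaI digestion, capillary electrophoresis. Activity fitted bidirectionally relative to DMSO.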
# Chain of Hepatocyte nuclear factor 3-beta (Homo sapiens) (Q9Y261 whole entry, looked up): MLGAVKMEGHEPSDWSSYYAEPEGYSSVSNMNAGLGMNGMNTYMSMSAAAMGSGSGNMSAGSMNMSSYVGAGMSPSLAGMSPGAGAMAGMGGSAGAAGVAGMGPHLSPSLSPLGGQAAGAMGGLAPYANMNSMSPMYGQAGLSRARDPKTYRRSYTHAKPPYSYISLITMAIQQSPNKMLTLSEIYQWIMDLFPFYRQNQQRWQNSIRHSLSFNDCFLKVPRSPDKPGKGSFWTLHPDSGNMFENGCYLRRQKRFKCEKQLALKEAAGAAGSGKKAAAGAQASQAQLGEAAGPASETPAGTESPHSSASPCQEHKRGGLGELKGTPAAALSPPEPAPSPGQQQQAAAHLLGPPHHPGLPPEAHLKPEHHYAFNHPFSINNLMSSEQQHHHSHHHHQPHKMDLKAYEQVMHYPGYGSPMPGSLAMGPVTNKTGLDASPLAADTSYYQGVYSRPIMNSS
# Chain of Retinoic acid receptor alpha (Homo sapiens) (P10276 whole entry, looked up): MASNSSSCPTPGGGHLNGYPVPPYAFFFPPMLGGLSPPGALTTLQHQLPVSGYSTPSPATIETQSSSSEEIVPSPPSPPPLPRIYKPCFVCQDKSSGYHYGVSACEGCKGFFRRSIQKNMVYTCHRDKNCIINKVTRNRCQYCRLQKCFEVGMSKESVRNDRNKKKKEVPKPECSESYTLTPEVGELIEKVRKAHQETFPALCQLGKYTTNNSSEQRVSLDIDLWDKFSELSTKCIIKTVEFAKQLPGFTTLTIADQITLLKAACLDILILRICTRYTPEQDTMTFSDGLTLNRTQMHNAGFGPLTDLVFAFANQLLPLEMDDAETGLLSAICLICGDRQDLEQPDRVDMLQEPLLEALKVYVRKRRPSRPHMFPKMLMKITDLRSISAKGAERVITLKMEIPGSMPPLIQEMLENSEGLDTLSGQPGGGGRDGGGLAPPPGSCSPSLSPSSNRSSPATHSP
# Chain of CCAAT/enhancer-binding protein beta (Homo sapiens) (P17676 whole entry, looked up): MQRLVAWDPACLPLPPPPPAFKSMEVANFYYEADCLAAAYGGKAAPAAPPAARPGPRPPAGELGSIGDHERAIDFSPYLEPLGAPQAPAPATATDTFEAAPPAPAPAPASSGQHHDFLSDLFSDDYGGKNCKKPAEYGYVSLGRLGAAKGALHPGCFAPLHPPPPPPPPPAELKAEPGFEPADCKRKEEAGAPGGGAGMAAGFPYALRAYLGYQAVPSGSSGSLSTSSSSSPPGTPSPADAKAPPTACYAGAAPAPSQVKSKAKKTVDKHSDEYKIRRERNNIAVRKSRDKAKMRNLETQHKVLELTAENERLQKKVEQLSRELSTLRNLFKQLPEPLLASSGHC
# Chain of Aryl hydrocarbon receptor (Homo sapiens) (P35869 whole entry, looked up): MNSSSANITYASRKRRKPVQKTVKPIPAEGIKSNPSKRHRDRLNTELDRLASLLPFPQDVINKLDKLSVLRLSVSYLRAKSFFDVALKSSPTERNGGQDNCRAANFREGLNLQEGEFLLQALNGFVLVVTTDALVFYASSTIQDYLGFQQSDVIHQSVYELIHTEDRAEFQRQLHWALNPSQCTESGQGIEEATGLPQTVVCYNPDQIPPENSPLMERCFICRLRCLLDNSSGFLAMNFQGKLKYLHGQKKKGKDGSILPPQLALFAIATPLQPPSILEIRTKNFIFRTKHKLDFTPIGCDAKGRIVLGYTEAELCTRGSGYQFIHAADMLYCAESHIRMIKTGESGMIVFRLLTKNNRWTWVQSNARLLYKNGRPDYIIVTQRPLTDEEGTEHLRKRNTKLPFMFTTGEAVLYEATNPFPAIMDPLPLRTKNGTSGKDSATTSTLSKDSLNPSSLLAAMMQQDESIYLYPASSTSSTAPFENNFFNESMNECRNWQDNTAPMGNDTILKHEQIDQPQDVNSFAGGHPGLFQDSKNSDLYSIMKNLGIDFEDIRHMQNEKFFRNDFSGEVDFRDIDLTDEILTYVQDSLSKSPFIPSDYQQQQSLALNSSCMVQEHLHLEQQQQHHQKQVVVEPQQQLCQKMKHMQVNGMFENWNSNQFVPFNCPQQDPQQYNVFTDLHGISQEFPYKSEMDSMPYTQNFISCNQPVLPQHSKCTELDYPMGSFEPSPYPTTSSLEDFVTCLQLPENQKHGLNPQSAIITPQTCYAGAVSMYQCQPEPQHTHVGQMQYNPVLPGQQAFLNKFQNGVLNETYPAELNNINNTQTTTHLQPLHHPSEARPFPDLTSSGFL
# Chain of Transcription factor E2F1 (Homo sapiens) (Q01094 whole entry, looked up): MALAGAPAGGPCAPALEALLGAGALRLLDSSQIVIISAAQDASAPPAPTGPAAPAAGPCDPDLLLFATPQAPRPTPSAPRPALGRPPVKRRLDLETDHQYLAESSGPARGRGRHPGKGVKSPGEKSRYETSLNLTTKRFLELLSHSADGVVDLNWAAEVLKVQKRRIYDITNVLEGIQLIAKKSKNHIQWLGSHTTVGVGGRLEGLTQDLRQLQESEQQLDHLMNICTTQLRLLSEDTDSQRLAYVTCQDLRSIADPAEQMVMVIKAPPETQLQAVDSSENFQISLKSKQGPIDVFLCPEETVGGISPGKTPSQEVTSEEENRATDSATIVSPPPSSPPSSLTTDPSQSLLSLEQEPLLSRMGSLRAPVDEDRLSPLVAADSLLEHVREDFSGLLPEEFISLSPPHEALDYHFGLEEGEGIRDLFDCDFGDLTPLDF
structure (smiles),measurement,setting,value
NC(=O)C(F)(F)C(F)(F)C(F)(F)C(F)F,outcome,[1],inactive
same,outcome,[2],inactive
same,outcome,[3],inactive
same,outcome,[4],inactive
same,outcome,[5],inactive
same,outcome,[6],inactive
same,outcome,[7],inactive
same,outcome,[8],inactive
same,outcome,[9],inactive
same,outcome,[10],inactive
same,outcome,[11],inactive
same,outcome,[12],inactive
same,outcome,[13],inactive
same,outcome,[14],inactive
same,outcome,[15],inactive
same,outcome,[16],inactive
N#Cc1ccccc1O,outcome,[1],inactive
same,outcome,[17],inactive
same,outcome,[2],inactive
same,outcome,[3],inactive
same,AC50,[4],10.8 µM (active)
same,outcome,[5],inactive
same,outcome,[6],inactive
same,outcome,[7],inactive
same,outcome,[8],inactive
same,outcome,[9],inactive
same,outcome,[10],inactive
same,outcome,[11],inactive
same,outcome,[12],inactive
same,outcome,[13],inactive
same,outcome,[14],inactive
same,outcome,[15],inactive
same,outcome,[16],inactive
CCCCCCCCn1sc(Cl)c(Cl)c1=O,outcome,[1],inactive
same,outcome,[2],inactive
same,outcome,[3],inactive
same,AC50,[4],6.89 µM (active)
same,AC50,[18],13.8 µM (active)
same,AC50,[5],11.1 µM (active)
same,outcome,[19],inactive
same,AC50,[6],5.39 µM (active)
same,outcome,[7],inactive
same,outcome,[8],inactive
same,outcome,[9],inactive
same,outcome,[10],inactive
same,outcome,[11],inactive
same,AC50,[12],11.1 µM (active)
same,AC50,[13],6.69 µM (active)
same,outcome,[15],inactive
same,AC50,[16],20.5 µM (active)
CCCCOC(=O)C(C)O (stereo not drawn),outcome,[1],inactive
same,outcome,[17],inactive
same,outcome,[2],inactive
same,outcome,[3],inactive
same,outcome,[4],inactive
same,outcome,[18],inactive
same,outcome,[5],inactive
same,outcome,[19],inactive
same,outcome,[7],inactive
same,outcome,[8],inactive
same,outcome,[9],inactive
same,outcome,[10],inactive
same,outcome,[11],inactive
same,outcome,[12],inactive
same,outcome,[13],inactive
same,outcome,[14],inactive
same,outcome,[15],inactive
same,outcome,[16],inactive
OCCCCC(F)(F)C(F)(F)C(F)(F)C(F)(F)F,outcome,[1],inactive
same,outcome,[17],inactive
same,outcome,[2],inactive
same,outcome,[3],inactive
same,outcome,[4],inactive
same,outcome,[5],inactive
same,outcome,[19],inactive
same,outcome,[6],inactive
same,outcome,[7],inactive
same,outcome,[8],inactive
same,outcome,[9],inactive
same,outcome,[10],inactive
same,outcome,[11],inactive
same,outcome,[12],inactive
same,outcome,[13],inactive
same,outcome,[14],inactive
same,outcome,[15],inactive
same,outcome,[16],inactive
C=CC(=O)OCCC(F)(F)C(F)(F)C(F)(F)C(F)(F)F,outcome,[1],inactive
same,outcome,[17],inactive
same,outcome,[2],inactive
same,AC50,[3],94 µM (active)
same,outcome,[4],inactive
same,AC50,[18],213 µM (active)
same,outcome,[5],inactive
same,AC50,[19],101 µM (active)
same,outcome,[6],inactive
same,outcome,[7],inactive
same,outcome,[8],inactive
same,outcome,[9],inactive
same,outcome,[10],inactive
same,outcome,[11],inactive
same,outcome,[12],inactive
same,outcome,[13],inactive
same,outcome,[14],inactive
same,outcome,[15],inactive
same,outcome,[16],inactive
CCCCCCCC/C=C\CCCCCCCC(=O)OCC(O)CO (stereo not drawn),outcome,[1],inactive
same,outcome,[17],inactive
same,outcome,[2],inactive
same,outcome,[3],inactive
same,outcome,[4],inactive
same,AC50,[18],100 µM (active)
same,outcome,[5],inactive
same,outcome,[19],inactive
same,outcome,[7],inactive
same,outcome,[8],inactive
same,outcome,[9],inactive
same,outcome,[10],inactive
same,outcome,[11],inactive
same,outcome,[12],inactive
same,outcome,[13],inactive
same,outcome,[14],inactive
same,outcome,[15],inactive
same,outcome,[16],inactive

# Reference: PubChem BioAssay (EPA / NIEHS)
